# mTORC1 inh = Acumen qHTS Assay for Inhibitors of the mTORC1 Signaling Pathway in MEF (Tsc2-/-, p53-/-) Cells: Sytravon; Tsc2-/- p53-/- MEF, phospho-rpS6 immunofluorescence/PI, 24 h; Potency, µM (titrated, usually from 38.3 µM), without a hit: top-dose activity change, negative = inhibition, most hits filed as inhibitors; 44,000 compounds, 0.78% hits; AID 493208, 2011;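 further: plate controls were DMSO for no effect and rapamycin for full effect; nearly all actives have a fitted effect of over 50% in size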
#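 Plate MEFs (Tsc2-/-, p53-/-, empty vector) in DMEM/10% FBS; after 24 h add compound, incubate 24 h at 37 degree Celsius; fix in PFA/TX-100, block, stain phospho-rpS6 and 10 uM PI; scan at 488 nm; report % positive cells.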
# OvCa metastasis = Primary qHTS assay for Inhibitors of ovarian cancer metastasis using an organotypic tumor microenvironment (TME) model. SKOV3ip1-GFP adhesion/invasion on 3D omental model, fluorescence. Potency, µM (titrated, usually from 45.8 µM), for the others: at the highest dose activity change, negative = inhibition, actives largely listed as inhibitors. 46,000 compounds, 0.1% hits. AID 1963576, 2024;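 further: plate controls were DMSO wells for no effect and tomatine positive control wells for full effect; nearly all actives have a fitted effect of over 65% in size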
#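 Primary human omental fibroblast/mesothelial 3D culture pre-formed 48 h. SKOV3ip1-GFP cells added with compounds (0.36-46 umol/L), incubated 2 h RT/16 h 37 C, fixed; GFP cells quantified at 488/509 nm.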
# p53null 32C tox = qHTS Screen for Compounds that Selectively Target Cancer Cells with p53 Mutations: Cytotoxicity of p53 Null Cells at the Permissive Temperature | H1299-neo p53 null cells, ATP luminescence, 24 h, 32C | Potency, µM (titrated, usually from 46.1 µM), for inactives: at the top dose activity change, negative = cytotoxicity, usual class: cytotoxic | AID 903, 2007 | 55,000 compounds, 0.62% hits;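 further: 0% = DMSO only and -100% = full killing by 100 µM tamoxifen; nearly all actives have a fitted effect of over 55% in size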
#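 Cells lacking p53 (H1299-neo) are plated at 600 per well and allowed to settle overnight at 37C. Test compounds (up to 46 uM) are added and held 24 hours at 32C, then ATP is quantified by luminescence.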
# PMP22 txn = Cell-based coincidence reporter assay to measure PMP22 gene transcription in S16 Pmp22-F2sN cells - Primary screen; S16 Pmp22-F2sN Schwann cells, FLuc/NLuc coincidence luminescence, 24 h; Potency, µM (top dose mostly 57.5 µM), inactives show at the top dose activity change, negative = inhibition, actives largely listed as inhibitors; 43,000 compounds, 2% hits; AID 1508649, 2021; active means clear falling dose curves in both reporters; inconclusive means both reporters move, but less clearly or upward; inactive means either reporter flat; the % is the NLuc reporter signal
#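 Transcriptional readout in edited S16(c9) cells: two luciferases reported from the Pmp22 locus, measured in turn after 24 h compound incubation.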
# p53null 39C kill = qHTS Screen for Compounds that Selectively Target Cancer Cells with p53 Mutations: Cytotoxicity of p53 Null Cells at the Nonpermissive Temperature; Potency, µM (series often up to 46.1 µM), for inactives: top-dose activity, negative = cell killing, most hits filed as cytotoxic; H1299 p53-null (neo) cells, 39C, ATPlite viability, 24 h; AID 904, 2007; 55,000 compounds, 0.97% hits;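 further: 0% = DMSO only and -100% = full killing by 100 µM tamoxifen; nearly all actives have a fitted effect of over 50% in size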
#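 Concentration-response (up to 46 uM) was run for 24 h at the nonpermissive 39C on H1299-p53A138V or H1299-neo cells. ATP content was measured with ATPlite luminescence. AC50 values were Hill-modeled after normalizing between DMSO and 100 uM tamoxifen killing.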
# S16 viability = Cell viability qHTS assay in S16 Pmp22-F2sN cells; AID 1508642, 2021; Potency, µM (highest dose often 57.5 µM), without a hit: top-dose activity change, negative = cytotoxicity, actives largely listed as cytotoxic; 43,000 compounds, 0.48% hits; S16 Pmp22-F2sN Schwann cells (luciferase reporters placed in the Pmp22 gene) viability, CellTiter-Glo, 24 h; further: nearly all actives have a fitted effect of over 65% in size
#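 Rat S16 Schwann reporter line, 24 h treatment with library compounds delivered at 23 nL per well. Cell viability by CellTiter-Glo luminescence.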
# Starred values were filed as active, the others as inactive; i = inactive; ? = inconclusive; / = no result shown; [ ] = dose if it differs, or a comment. Sampled rows, rich in hits. Any-hit rate of the full collection: about 3%. Unless noted, the call rests on the fitted dose curve; in most records, active means well fitted curve in the direction sought with a large enough effect; inconclusive means small, poorly fitted or top-dose-only effect, or another doubt; inactive means no such curve, though single readings can be large; an effect the other way counts as inactive or inconclusive. Unless noted, on the % scale 0 is the no-effect control and ±100 the full control effect; potency means the concentration at half of the fitted maximal effect.
SMILES,mTORC1 inh,OvCa metastasis,p53null 32C tox,PMP22 txn,p53null 39C kill,S16 viability
Cc1ccc(N(C)C(CNS(=O)(=O)c2ccccc2)c2ccccc2)cc1 (stereo unspecified),-12%,-8%,25%,?,14µM*,-5%
CC(C)(C)c1ccc(C(=O)Nc2nnc3n2CCS3)cc1,?,i,10µM*,?,?,-22%
C[C@H](CCC(=O)O)[C@H]1CC[C@H]2[C@@H]3[C@H](O)C[C@@H]4C[C@H](O)CC[C@]4(C)[C@@H]3CC[C@]12C,/,3%,/,/,/,/
Oc1ccc(NCc2ccccc2OCc2ccccc2)cc1,?,5%,-17%,7.3µM*,?,20µM*
CCc1ccc(-c2nc(CN3CCC(C(=O)NCCc4ccc(C)cc4)CC3)c(C)o2)cc1,-8%,9%,-3%,?,8%,21%
Cc1ccc(C(=O)c2cc(O)c(O)c([N+](=O)[O-])c2)cc1,/,26%,/,/,/,/
COc1ccc(-c2ccc3c(N4CCOC[C@H]4C)nc(N4CCOC[C@H]4C)nc3n2)cc1CO,/,-15%,/,/,/,/
O=C(NC1CCCCC1)/C(=C/c1ccc(Cl)cc1)NC(=O)c1ccccc1,15µM*,-14%,6%,?,22%,?
CCCCOc1cccc(NC(=O)c2cccc(C(=O)Nc3cccc(OCCCC)c3)c2)c1,7.4µM*,-14%,6%,-16%,-14%,-2%
CCOc1ccc(NC(=O)c2sc3nc4c(cc3c2N)CCCCCC4)cc1,21µM*,7%,-16%,?,-14%,0%
O=C(C1CCN(c2ncnc3c2nc2n3CCCCC2)CC1)N1CCN(c2cccc(Cl)c2)CC1,-10%,-30%,7%,?,-23%,-28%
Clc1ccc(CSc2nc3ncccc3[nH]2)cc1,-7%,3%,10µM*,?,?,-4%
COc1cc(/C=C(\C#N)c2nc3ccc(C)cc3[nH]2)ccc1OCc1ccc(C)cc1,?,6%,?,?,13µM*,?
N#Cc1nc(-c2ccc(COc3ccccc3)o2)oc1NCc1ccccc1,-14%,5%,-7%,-5%,?,2%
O=C(CCCCCCC(=O)Nc1cccnc1)NO,/,-19%,/,/,/,/
CCCS(=O)(=O)c1ncc(Cl)c(C(=O)N(Cc2ccccc2)Cc2ccco2)n1,16µM*,2.2µM*,22µM*,6.4µM*,?,2.2µM*
COc1ccc(Nc2nc(N)c3cc(OC)c(OC)cc3n2)cc1,18µM*,?,?,?,?,?
CC1(C)S[C@H]2[C@H](NC(=O)[C@@H](N)c3ccc(O)cc3)C(=O)N2[C@@H]1C(=O)O,/,4%,/,/,/,/
COc1ccc(N(CC(=O)N2CCN(c3cccc(Cl)c3)CC2)S(=O)(=O)c2c(C)noc2C)cc1,-12%,32%,2%,-25%,10µM*,-27%
COc1ccc(S(=O)(=O)NCC(c2ccco2)S(=O)(=O)c2cccs2)cc1C (stereo unspecified),-1%,-2%,15%,?,-1%,22µM*
Cc1cccc2nc(-c3ccccn3)c(Nc3ccccc3)n12,-11%,-14%,27%,?,?,-6%
Cn1cc(C2=C(c3c4n(c5ccccc35)CCC(CN)C4)C(=O)NC2=O)c2ccccc21 (stereo unspecified),/,-22%,/,/,/,/
